From PubChem BioAssay (Tox21) come the findings set out here.

The structures appear in SMILES notation. Results filed as inconclusive are left out. Active and inactive are the calls of the source. Unless noted, calls come from the whole dose curve; as a rule, active = well fitted curve in the direction sought with a large enough effect in the repeat runs; inconclusive = weak or mixed curves; inactive = no such curve, though single readings can be large; an effect the other way counts as inactive or inconclusive.

Test [1] addresses Estrogen receptor beta (Homo sapiens) (UniProt Q92731). Description: qHTS assay to identify small molecule antagonists of the estrogen receptor beta (ER-beta) signaling pathway (AID 1259378; active = well fitted inhibition curve with a large enough effect in the signal ratio in the repeat runs, not every such curve was filed as active; the % refers to the signal ratio). The essentials: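 Antagonist mode: compounds added to beta-lactamase reporter HEK293T ER-beta-UAS cells stimulated with E2 (1nM final), 16 hr at 37C. LiveBLAzer B/G FRET substrate, 2 hours room temperature, fluorescence read-out.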
(Quantitative high-throughput screening tests each substance at several concentrations.)

Test [2] can be described thus: qHTS assay to identify small molecule agonists of the androgen receptor (AR) signaling pathway in the presence of an antagonist - cell viability counter screen (AID 1259379). Note: series mostly up to about 92 µM; nearly all actives have a fitted effect of over 25% in size. The essentials:
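MDA-kb2 human breast carcinoma cells (stable MMTV-luciferase, AR/GR responsive) were seeded 3,000 cells/well, pre-incubated 5 hr at 37C without CO2, then given 3.0uM nilutamide and compounds at 15 concentrations for 16 hr. Viability was read by CellTiter-Fluor fluorescence.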

Test [3] can be described thus: qHTS assay to identify small molecule agonists of the estrogen receptor beta (ER-beta) signaling pathway - cell viability counter screen (AID 1259380). Note: nearly all actives have a fitted effect of over 30% in size. Note: potency is the fitted concentration of half-maximal effect. The essentials: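 ER-beta-UAS-bla HEK293T cells in medium with 2% charcoal-stripped FBS were preincubated 6 hr at 37C, dosed with compound in DMSO for 16 hr, then after the bla read, CellTiter-Glo was added for 30 min at room temperature; luminescence recorded.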

Test [4] can be described thus: qHTS assay to identify small molecule antagonists of the estrogen receptor beta (ER-beta) signaling pathway - cell viability counter screen (AID 1259382).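 Note: HEK293T cells carrying ER-beta-UAS-bla reporter stimulated with estradiol; series mostly up to about 92 µM; nearly all actives have a fitted effect of over 55% in size.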 The essentials:
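ER-beta-UAS-bla HEK293T cells (2,000/well, 2% charcoal-stripped FBS) were pre-incubated 6 hr at 37C, then given compound plus 1nM final 17-beta-estradiol for 16 hr. Viability was read in the same wells by CellTiter-Glo luminescence after 30 min at room temperature.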

In test [5] the target is Estrogen receptor (Homo sapiens) (UniProt P03372). Description: qHTS assay to identify small molecule agonists of the estrogen receptor alpha (ER-alpha) signaling pathway in the presence of an antagonist (AID 1259383; calls by dose curve; note: top concentration of the series differs between compounds; nearly all actives have a fitted effect of over 15% in size). The essentials:
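VM7Luc4E2 cells (endogenous full-length ER-alpha, 4×ERE-luciferase) were precultured 5 days in phenol red-free medium with 10% charcoal-stripped FBS, given 10.0nM ICI-182,780 (final), then treated with compounds at 15 concentrations for 22hr at 37C; luminescence read with ONE-Glo.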

Test [6] is described as follows: qHTS assay to identify small molecule agonists or antagonists of the thyroid stimulating hormone receptor (TSHR) signaling pathway - wild type cell line counter screen (AID 1259384; calls by dose curve). The essentials: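 Counter screen in untransfected Hek293: compounds (15-point titration, triplicate) plus phosphodiesterase inhibitor Ro20-1724 added after 18 h plating; 30 min RT. Intracellular cAMP via competitive d2/cryptate immunoassay, 1 h incubation.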

The target of test [7] is Thyrotropin receptor (Homo sapiens) (UniProt P16473). The test is described as follows: qHTS assay to identify small molecule antagonists of the thyroid stimulating hormone receptor (TSHR) signaling pathway (AID 1259385; calls by dose curve; note: nearly all actives have a fitted effect of over 20% in size). The essentials: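 Antagonist mode: compound-treated TSHR-expressing HEK293 cells were stimulated with 1.5 ng/mL TSH (final) in presence of Ro20-1724 for 30 min at RT. HTRF cAMP detection after 1 h; each compound tested at 15 concentrations, triplicate.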

Test [8] is described as follows: qHTS assay to identify small molecule agonists of the estrogen receptor alpha (ER-alpha) signaling pathway in the presence of an antagonist - cell viability counter screen (AID 1259386).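 Note: series mostly up to about 92 µM; cells exposed to compounds for 22 h at 37 °C before the viability read; nearly all actives have a fitted effect of over 30% in size.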 The essentials:
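VM7Luc4E2 cells (endogenous full-length ER-alpha, 4×ERE-luciferase) were held 5 days in phenol red-free medium with 10% charcoal-stripped FBS, plated, then given 10.0nM ICI-182,780 and compounds at 15 concentrations for 22hr at 37C; viability read by CellTiter-Fluor fluorescence.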

Test [9] deals with Progesterone receptor (Homo sapiens) (UniProt P06401). Description: qHTS assay to identify small molecule agonists of the progesterone receptor (PR) signaling pathway (AID 1346784; calls by dose curve; note: nearly all actives have a fitted effect of over 30% in size). The essentials:
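PR-UAS-bla HEK 293T cells (beta-lactamase reporter under UAS) in 2% charcoal-stripped FBS, dosed with 23 nL compound after 6 hr, incubated 16hr at 37C. LiveBLAzer B/G FRET substrate added, fluorescence read after 2 hours.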

The nature of test [10]: qHTS assay to identify small molecule antagonists of the progesterone receptor (PR) signaling pathway - cell viability counter screen (AID 1346798). Note: series mostly up to about 92 µM; nearly all actives have a fitted effect of over 50% in size. The essentials: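 PR-UAS-bla HEK293T cells, 3,000/well in 2% charcoal-stripped FBS medium, dosed with compounds plus R5020 agonist and incubated 16 h at 37C. Viability then measured in the same wells by CellTiter-Glo luminescence after 30 min at RT.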

Test [11] in a line: qHTS assay to identify small molecule antagonists of the TGF-beta/Smad signaling pathway - cell viability counter screen (AID 1346824). Note: nearly all actives have a fitted effect of over 50% in size. The essentials:
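Cytotoxicity counter-screen run in the same wells as the beta-lactamase Smad reporter read: CellTiter-Glo luminescence after 30 min at room temperature. HEK 293T SBE-bla cells had 5 hr compound exposure at 37 C with TGF-beta1 (0.25 ng/mL stock).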

The nature of test [12]: qHTS assay to identify small molecule agonists of the TGF-beta/Smad signaling pathway - cell viability counter screen (AID 1346829). Note: top concentration of the series differs between compounds; nearly all actives have a fitted effect of over 45% in size. The essentials: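 Cytotoxicity counter screen: CellTiter-Glo luminescence (30 min, room temperature) measured in the SBE-bla HEK 293T reporter wells after 5 hr compound treatment at 37 C and the 2 hr substrate step.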
Test [13] in a line: qHTS assay to identify small molecule agonists of the TGF-beta/Smad signaling pathway (AID 1346859; active = well fitted activation curve with a large enough effect in the signal ratio in the repeat runs, not every such curve was filed as active; the % refers to the signal ratio; note: series mostly up to about 77 µM). The essentials:
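SBE-bla HEK293T cells plated overnight, then compound exposure for 5 h at 37 C. Beta-lactamase reporter read with LiveBLAzer B/G FRET substrate after 2 h at room temperature, fluorescence at 405 nm excitation, 460/530 nm emission.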

Test [14] is described as follows: Human pregnane X receptor (PXR) small molecule agonists, qHTS cell viability counter screen (AID 1346977). Note: nearly all actives have a fitted effect of over 50% in size. The essentials:
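PXR-Luc HepG2 cells (2,000/well, 5% charcoal-stripped FBS) preincubated 5 hr, then exposed to compounds 24 hr at 37 C. Viability read in the same wells by CellTiter-Fluor fluorescence, reagent added at 23 hr, 1 hr incubation.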

Test [15] is described as follows: Caspase-3/7 induction in HepG2 cells by small molecules, qHTS assay (AID 1346978). Note: nearly all actives have a fitted effect of over 15% in size. The essentials:
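Caspase-3/7 induction was measured by Caspase-Glo 3/7 luminescence (30 min, room temperature) after a 17 hr compound exposure of wild-type HepG2 cells seeded at 2,000 per well and pre-incubated 5 hr.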

Test [16] concerns the target Progesterone receptor (Homo sapiens) (UniProt P06401). Description: qHTS assay to identify small molecule antagonists of the progesterone receptor (PR) signaling pathway (AID 1346795; active = well fitted inhibition curve with a large enough effect in the signal ratio in the repeat runs, not every such curve was filed as active; the % refers to the signal ratio). The essentials:
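PR-UAS-bla HEK293T cells with beta-lactamase reporter under UAS control, in 2% charcoal-stripped FBS, treated with compounds plus 1 nM promegestone (R5020, final) for 16 hr at 37C. Read-out: FRET beta-lactamase substrate fluorescence after 2 hr at room temperature.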

Test [17] can be described thus: qHTS assay to identify small molecule agonists of the progesterone receptor (PR) signaling pathway - cell viability counter screen (AID 1346799; calls by dose curve; note: nearly all actives have a fitted effect of over 45% in size). The essentials:
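Counter screen in the PR-UAS-bla HEK293T wells (2% charcoal-stripped FBS, 16 h compound exposure at 37 C) after the bla read. CellTiter-Glo added, 30 min at room temperature, luminescence read as cell viability.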

The target of test [18] is Thyrotropin-releasing hormone receptor (Homo sapiens) (UniProt P34981). The test is described as follows: qHTS assay to identify small molecule antagonists of the thyrotropin-releasing hormone receptor (TRHR) signaling pathway (AID 1346877; active = well fitted inhibition curve with a large enough effect in the repeat runs, not every such curve was filed as active; note: series mostly up to about 51 µM). The essentials:
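TRHR-expressing HEK293 cells were seeded, cultured 18 h at 37 °C, then loaded with calcium dye for 2 h. Compounds were pre-incubated 5 min at room temperature before 1 nM TRH (final) was added, and kinetic fluorescence was recorded for 3 min.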

The target is the same in test [19]. Description: qHTS assay to identify small molecule agonists of the thyrotropin-releasing hormone receptor (TRHR) signaling pathway (AID 1346891; calls by dose curve; note: series mostly up to about 58 µM). The essentials: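 HEK293 cells expressing TRHR plated 18 h at 37 C/5% CO2, calcium dye-loaded 2 h at 37 C, then compound added (agonist mode); kinetic calcium fluorescence read 3 min at 1 s intervals; 15 concentrations in triplicate.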

Test [20] has as its target Androgen receptor (Homo sapiens) (UniProt P10275). The test is described as follows: qHTS assay to identify small molecule agonists of the androgen receptor (AR) signaling pathway in the presence of an antagonist (AID 1259381; calls by dose curve; note: nearly all actives have a fitted effect of over 15% in size). The essentials: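 MDA-kb2 human breast carcinoma cells carrying an MMTV-luciferase reporter (AR- and GR-responsive) were treated with compounds at 15 concentrations plus 3.0uM final nilutamide for 16hr at 37C without CO2; luminescence was read after ONE-Glo addition.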

Estrogen receptor beta (Homo sapiens), sequence (Q92731 whole entry, looked up): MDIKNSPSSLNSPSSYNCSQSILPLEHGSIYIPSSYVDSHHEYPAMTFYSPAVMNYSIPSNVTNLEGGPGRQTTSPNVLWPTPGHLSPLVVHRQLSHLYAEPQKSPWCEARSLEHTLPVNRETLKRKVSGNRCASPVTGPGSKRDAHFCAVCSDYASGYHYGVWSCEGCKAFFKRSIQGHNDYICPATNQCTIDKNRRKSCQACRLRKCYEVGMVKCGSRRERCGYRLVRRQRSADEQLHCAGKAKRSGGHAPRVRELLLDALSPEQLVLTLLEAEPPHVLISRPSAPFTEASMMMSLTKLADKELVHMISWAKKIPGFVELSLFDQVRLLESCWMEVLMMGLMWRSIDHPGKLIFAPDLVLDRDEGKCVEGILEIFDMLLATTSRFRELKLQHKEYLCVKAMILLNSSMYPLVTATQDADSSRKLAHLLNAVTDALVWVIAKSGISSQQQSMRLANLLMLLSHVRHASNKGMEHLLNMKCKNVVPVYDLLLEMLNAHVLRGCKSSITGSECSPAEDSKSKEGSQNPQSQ
Thyrotropin-releasing hormone receptor (Homo sapiens), sequence (P34981 whole entry, looked up): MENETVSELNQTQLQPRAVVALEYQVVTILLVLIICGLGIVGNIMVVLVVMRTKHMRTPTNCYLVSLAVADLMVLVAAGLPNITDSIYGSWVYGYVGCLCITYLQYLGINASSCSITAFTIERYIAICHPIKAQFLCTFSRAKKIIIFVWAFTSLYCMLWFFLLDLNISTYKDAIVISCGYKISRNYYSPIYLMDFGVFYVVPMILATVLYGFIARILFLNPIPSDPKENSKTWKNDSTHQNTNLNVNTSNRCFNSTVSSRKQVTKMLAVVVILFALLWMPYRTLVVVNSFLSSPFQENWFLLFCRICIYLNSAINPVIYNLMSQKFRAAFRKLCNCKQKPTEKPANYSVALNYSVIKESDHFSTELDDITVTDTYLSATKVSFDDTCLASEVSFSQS
Androgen receptor (Homo sapiens), sequence (P10275 whole entry, looked up): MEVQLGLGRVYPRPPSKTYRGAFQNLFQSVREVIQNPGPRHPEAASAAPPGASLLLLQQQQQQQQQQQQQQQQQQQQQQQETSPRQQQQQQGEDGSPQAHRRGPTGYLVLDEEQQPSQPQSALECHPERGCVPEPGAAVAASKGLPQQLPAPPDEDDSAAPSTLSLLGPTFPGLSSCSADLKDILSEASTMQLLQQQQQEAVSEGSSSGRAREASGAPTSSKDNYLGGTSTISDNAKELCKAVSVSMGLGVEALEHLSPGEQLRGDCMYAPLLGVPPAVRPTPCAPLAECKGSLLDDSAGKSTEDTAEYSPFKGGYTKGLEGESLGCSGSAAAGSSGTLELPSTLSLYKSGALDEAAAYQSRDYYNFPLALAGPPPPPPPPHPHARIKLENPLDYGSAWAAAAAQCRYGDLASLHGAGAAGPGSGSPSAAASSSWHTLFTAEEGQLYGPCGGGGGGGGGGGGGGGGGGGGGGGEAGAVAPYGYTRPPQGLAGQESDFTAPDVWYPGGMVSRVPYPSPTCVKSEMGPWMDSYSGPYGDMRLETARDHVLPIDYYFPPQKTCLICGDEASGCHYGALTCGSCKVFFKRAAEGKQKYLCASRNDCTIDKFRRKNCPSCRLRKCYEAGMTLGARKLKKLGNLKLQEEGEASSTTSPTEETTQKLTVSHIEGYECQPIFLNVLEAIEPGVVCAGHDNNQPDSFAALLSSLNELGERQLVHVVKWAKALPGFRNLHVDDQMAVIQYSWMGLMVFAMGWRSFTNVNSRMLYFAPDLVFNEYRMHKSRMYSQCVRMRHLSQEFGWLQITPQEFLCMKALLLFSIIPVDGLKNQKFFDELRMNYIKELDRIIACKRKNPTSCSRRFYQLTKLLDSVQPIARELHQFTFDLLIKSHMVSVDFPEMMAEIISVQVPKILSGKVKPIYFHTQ
Thyrotropin receptor (Homo sapiens), sequence (P16473 whole entry, looked up): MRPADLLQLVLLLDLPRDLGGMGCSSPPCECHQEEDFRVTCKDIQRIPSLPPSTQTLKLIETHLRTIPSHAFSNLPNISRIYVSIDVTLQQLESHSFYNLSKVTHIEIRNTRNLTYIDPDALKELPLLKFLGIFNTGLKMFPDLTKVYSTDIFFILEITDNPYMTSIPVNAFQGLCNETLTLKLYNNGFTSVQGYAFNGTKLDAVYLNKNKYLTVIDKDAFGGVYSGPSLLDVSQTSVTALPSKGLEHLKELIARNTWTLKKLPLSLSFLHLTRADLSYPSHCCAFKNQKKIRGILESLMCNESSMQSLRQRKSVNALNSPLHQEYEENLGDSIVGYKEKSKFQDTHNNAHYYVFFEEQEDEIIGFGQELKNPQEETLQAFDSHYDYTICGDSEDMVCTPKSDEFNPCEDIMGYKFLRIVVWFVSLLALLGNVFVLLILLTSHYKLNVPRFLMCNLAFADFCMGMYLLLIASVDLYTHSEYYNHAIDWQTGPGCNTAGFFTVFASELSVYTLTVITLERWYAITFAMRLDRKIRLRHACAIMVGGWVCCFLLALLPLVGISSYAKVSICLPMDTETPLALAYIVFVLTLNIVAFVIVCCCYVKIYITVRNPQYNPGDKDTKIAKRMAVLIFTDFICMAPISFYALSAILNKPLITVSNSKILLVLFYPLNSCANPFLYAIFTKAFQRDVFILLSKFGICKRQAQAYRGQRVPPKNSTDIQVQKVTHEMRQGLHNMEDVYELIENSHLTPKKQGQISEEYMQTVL
Progesterone receptor (Homo sapiens), sequence (P06401 whole entry, looked up): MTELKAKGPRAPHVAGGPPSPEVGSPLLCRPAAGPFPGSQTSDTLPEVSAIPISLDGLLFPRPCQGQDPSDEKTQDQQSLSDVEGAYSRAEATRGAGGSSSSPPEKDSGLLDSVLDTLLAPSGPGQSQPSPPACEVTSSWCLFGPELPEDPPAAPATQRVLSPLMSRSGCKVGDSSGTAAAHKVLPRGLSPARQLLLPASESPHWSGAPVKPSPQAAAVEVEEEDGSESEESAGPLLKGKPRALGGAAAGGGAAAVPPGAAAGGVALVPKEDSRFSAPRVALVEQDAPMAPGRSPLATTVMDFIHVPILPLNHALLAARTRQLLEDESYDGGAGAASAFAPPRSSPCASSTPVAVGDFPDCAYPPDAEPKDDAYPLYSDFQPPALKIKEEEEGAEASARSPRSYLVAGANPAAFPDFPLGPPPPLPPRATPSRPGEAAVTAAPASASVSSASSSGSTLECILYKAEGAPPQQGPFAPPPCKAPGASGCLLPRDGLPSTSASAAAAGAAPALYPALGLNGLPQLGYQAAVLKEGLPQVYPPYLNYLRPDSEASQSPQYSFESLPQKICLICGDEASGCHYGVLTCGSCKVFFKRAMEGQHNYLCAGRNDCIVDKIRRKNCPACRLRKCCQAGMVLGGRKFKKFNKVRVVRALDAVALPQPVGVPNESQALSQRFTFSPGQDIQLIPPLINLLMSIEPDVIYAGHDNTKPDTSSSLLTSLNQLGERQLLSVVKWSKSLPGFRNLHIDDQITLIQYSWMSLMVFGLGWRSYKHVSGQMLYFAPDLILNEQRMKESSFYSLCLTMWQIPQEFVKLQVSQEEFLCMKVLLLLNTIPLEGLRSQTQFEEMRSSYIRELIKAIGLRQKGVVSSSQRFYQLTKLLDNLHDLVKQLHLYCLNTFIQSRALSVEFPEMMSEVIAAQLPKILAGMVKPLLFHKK
Estrogen receptor (Homo sapiens), sequence (P03372 whole entry, looked up): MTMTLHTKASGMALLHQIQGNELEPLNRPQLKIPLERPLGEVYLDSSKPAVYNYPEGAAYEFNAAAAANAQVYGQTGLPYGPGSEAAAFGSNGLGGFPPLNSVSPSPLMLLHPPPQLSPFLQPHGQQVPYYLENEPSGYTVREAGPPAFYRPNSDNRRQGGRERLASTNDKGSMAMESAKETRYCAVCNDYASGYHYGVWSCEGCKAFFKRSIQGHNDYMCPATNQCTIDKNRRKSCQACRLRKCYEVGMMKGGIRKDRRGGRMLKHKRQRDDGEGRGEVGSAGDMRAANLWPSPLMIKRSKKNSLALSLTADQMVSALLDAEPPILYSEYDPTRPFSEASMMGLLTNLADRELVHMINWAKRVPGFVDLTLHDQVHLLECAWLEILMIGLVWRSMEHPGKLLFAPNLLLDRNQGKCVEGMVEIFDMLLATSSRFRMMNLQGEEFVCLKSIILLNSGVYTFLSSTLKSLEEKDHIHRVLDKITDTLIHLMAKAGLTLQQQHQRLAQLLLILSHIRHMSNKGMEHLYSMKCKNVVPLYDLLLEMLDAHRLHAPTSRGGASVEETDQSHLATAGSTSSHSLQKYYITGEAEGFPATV

For the compound `Cc1cc(C)cc(OP(=O)(Oc2cc(C)cc(C)c2)Oc2cc(C)cc(C)c2)c1`, the Potency result in test [1], in [2], in test [3], in [4], in test [5] and in [7] was “inactive” in each case. Moreover, the Potency result in [8], in test [9], in test [10], in test [11], in test [12] and in [14] was “inactive” throughout. The Potency result in test [15] is “inactive”. Besides, the outcome in [6] and in [13] was inactive.

Turning to `COc1cc(N)c(Cl)cc1C(=O)NC1CN2CCC1CC2` (centres undefined), the Potency result in [1], in test [2], in test [3], in test [4], in test [7] and in test [8] was “inactive” throughout. The Potency entry in test [9], in [16], in [10], in [17], in test [11] and in test [12] was “inactive” throughout. Further, the Potency result in [18], in test [19], in [14] and in test [15] was “inactive” each time. Further, the result in test [6] and in test [13] was inactive.

For the compound `CCCCOP(=O)(CCCC)OCCCC`, the Potency entry in test [1], in test [2], in test [3], in test [20], in [8] and in test [9] was “inactive” throughout. For the same compound, the Potency result in [16], in [10], in test [17], in test [11], in test [12] and in test [14] was “inactive” each time. In addition, the Potency result in test [15] is “inactive”. In addition, the compound was classed as inactive in [13].

Consider `CC(O)C#N` (centres undefined), for which the Potency result in test [1], in [2], in test [3], in [20], in test [4] and in test [5] was “inactive” throughout. Further, the Potency entry in test [7], in [8], in test [9], in [16], in test [10] and in test [17] was “inactive” throughout. The Potency result in test [11], in test [12], in test [18], in [19], in [14] and in test [15] was “inactive” each time. For the same compound, the call in test [6] and in [13] was inactive.

For `CCC(C)c1cc(C(C)(C)C)cc(-n2nc3ccccc3n2)c1O` (centres undefined), the Potency entry in test [1], in test [2], in test [3], in test [20], in [4] and in test [8] was “inactive” throughout. Also, the Potency entry in [9], in test [10], in test [11], in test [12], in test [18] and in test [19] was “inactive” in each case. Further, the Potency result in [14] and in test [15] was “inactive” throughout. Also, in [13], the call was inactive.

As for `COc1ccc(/C(=C/C(=O)N2CCOCC2)c2ccc(Cl)cc2)cc1OC`, the Potency result in test [1], in test [2], in test [20], in test [7], in [8] and in test [9] was “inactive” throughout. The Potency result in test [10], in test [17], in test [11], in test [12], in test [18] and in test [19] was “inactive” throughout. The Potency result in test [14] and in [15] was “inactive” in each case. Also, in [3], the Potency is 68.6 µM (active). In addition, the result in [6] and in test [13] was inactive.
